Structures are written as SMILES. This is part of a sample that, as a whole, favours compounds with a hit. Of some 83,000 tested, about 20% had one in any assay.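 Growth was measured after 48 h exposure to one concentration of compound in 96-well plates. Values under 10 count as active.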 The source made the active and inactive calls.

One assay concerns U251 CNS. Briefly: NCI-60 one-dose screen, 48 h (100 = growth as untreated, 0 = no growth, -100 = all killed). The settings on record: 10 µM unless noted.
For `CCOc1ccc(C(=O)NCC(C)C)cc1`, the growth is 101% (inactive).

As for `CCOC(=O)C(=O)CC(=O)c1ccccc1`, the growth was 93.3% (inactive).

Take `C=CCOc1ccc(Cl)cc1Cl`: the growth was 106% (inactive).

On to `C#CCSc1nnnn1-c1ccccc1`, for which the growth is 36.7% (inactive).

As for `CCOC(=O)c1c(C)[nH]c(C)c1C=O`, the growth was 88.2% (inactive).

Take `C/C(Cc1ccccc1)=N\O`: the growth is 104% (inactive).

On to `Nc1cc2ccccc2c(O)c1O`, for which the growth was 40.2% (inactive).

Consider `NNC(=O)N/N=C1\C(=O)N(c2nccs2)C(=O)C(=O)C1c1nc2ccccc2s1` (configuration not stated), for which the growth is 80% (inactive).

In the case of `S=c1nc(-c2ccccn2)c(-c2ccccn2)n[nH]1`, the growth was 102% (inactive).

For `Nc1nc(Cl)cc(Cl)n1`, the growth is 102% (inactive).

Consider `CC1(C)C2CCC1(C)C1(C2)OCCS1` (configuration not stated), for which the growth is 97% (inactive).

With `CC(C)(N)CO[C@H]1C[C@H]2CC[C@@]1(C)C2(C)C`, the growth was 96.6% (inactive).

Turning to `COC(=O)c1ccc([N+](=O)[O-])c(C)c1`, the growth was 101% (inactive).

Take `CCCCCCCCCc1ccc(OC(C)=O)cc1`: the growth was 97.9% (inactive).

For `CC(C)=CCC[C@@H](C)[C@H]1CC[C@@]2(C)C3=C(CC[C@]12C)[C@@]1(C)CC[C@H](O)C(C)(C)[C@@H]1CC3`, the growth is 99.2% (inactive).

`CC(O)C(F)(F)C(F)(F)C(F)(F)F` (configuration not stated): the growth is 103% (inactive).

The next assay concerns PC-3 prostate. Described as above. The settings on record: 10 µM unless noted.
On to `CC1CC(C)S(=O)(=O)C1` (configuration not stated), for which the growth was 104% (inactive).

In the case of `Nc1c(Br)cc(O)c2c1C(=O)c1ccccc1C2=O`, the growth was 84.6% (inactive).

Turning to `NC(CO)(CO)c1ccccc1`, the growth is 100% (inactive).

For the molecule `CC(C)N1CC(=O)N2CSCC2C1=O` (configuration not stated), the growth was 101% (inactive).

With `CCNC(=O)OCCc1c2ccccc2nc2ccccc12`, the growth is 43.9% (inactive).

Take `CCN(CC)CCN1CNC(=S)NC1`: the growth is 101% (inactive).

`Oc1cc(O)c2c(c1)O[C@H](c1ccc(O)c(O)c1)[C@@H](O)C2`: the growth is 93.3% (inactive).

`CN1CCN(C(=S)S)CC1`: the growth is 98.4% (inactive).

For `O=c1[nH]c(=O)c2cc(Cl)cc(Cl)c2[nH]1`, the growth is 93.7% (inactive).

`CCOP(=O)(NC(c1ccccc1)c1ccccc1)OCC`: the growth is 82.6% (inactive).

Turning to `Cc1ccc2nc(N)nnc2c1`, the growth is 96% (inactive).

`NC(=S)N/N=C/c1ccc(Cl)cc1`: the growth was 99.6% (inactive).

As to `CC(=O)C1C(=O)C(=O)N(c2ccc(Cl)c(Cl)c2)C1=O` (configuration not stated), the growth is 96.9% (inactive).

As to `CN1CCCN(C(c2ccccc2)c2ccc(Cl)cc2)CC1` (configuration not stated), the growth is 86.5% (inactive).

`c1ccc(-c2ccc3ccccc3c2)cc1`: the growth is 90.8% (inactive).

Consider `CCOC(=O)C(C#N)=C1CCN(C)CC1`, for which the growth was 87.7% (inactive).

Regarding `Ic1cccs1`, the growth is 99.5% (inactive).

Turning to `O=C(O)c1cccc(-n2ncc(Cl)c(Cl)c2=O)c1`, the growth is 88.7% (inactive).

As to `CCCCn1cnc2c(=O)[nH]cnc21`, the growth was 94.2% (inactive).

Regarding `CC(=O)N(C(C)=O)c1ccc(C)cc1`, the growth is 93.7% (inactive).

In the case of `CCNCC(C)(C)O`, the growth is 91.5% (inactive).

`COc1cc(C(=O)NC(=S)NCc2ccncc2)cc(OC)c1OC`: the growth is 95.9% (inactive).

`CCOc1ccc(C(=O)NCC(C)C)cc1`: the growth is 98.1% (inactive).

Take `CCOC(=O)C(=O)CC(=O)c1ccccc1`: the growth was 89.4% (inactive).

As to `C=CCOc1ccc(Cl)cc1Cl`, the growth is 88.2% (inactive).

For `C#CCSc1nnnn1-c1ccccc1`, the growth is 89.4% (inactive).

Regarding `CCOC(=O)c1c(C)[nH]c(C)c1C=O`, the growth is 82.7% (inactive).

Take `C/C(Cc1ccccc1)=N\O`: the growth was 88.4% (inactive).

For the molecule `Nc1cc2ccccc2c(O)c1O`, the growth was 43.7% (inactive).

Consider `NNC(=O)N/N=C1\C(=O)N(c2nccs2)C(=O)C(=O)C1c1nc2ccccc2s1` (configuration not stated), for which the growth was 82.6% (inactive).

Consider `S=c1nc(-c2ccccn2)c(-c2ccccn2)n[nH]1`, for which the growth is 97.7% (inactive).

Turning to `Nc1nc(Cl)cc(Cl)n1`, the growth is 98.5% (inactive).

For `CC1(C)C2CCC1(C)C1(C2)OCCS1` (configuration not stated), the growth is 92.4% (inactive).

Consider `CC(C)(N)CO[C@H]1C[C@H]2CC[C@@]1(C)C2(C)C`, for which the growth was 88.8% (inactive).

For the molecule `COC(=O)c1ccc([N+](=O)[O-])c(C)c1`, the growth is 93.4% (inactive).

For the molecule `CCCCCCCCCc1ccc(OC(C)=O)cc1`, the growth is 94.1% (inactive).

As for `CC(C)=CCC[C@@H](C)[C@H]1CC[C@@]2(C)C3=C(CC[C@]12C)[C@@]1(C)CC[C@H](O)C(C)(C)[C@@H]1CC3`, the growth is 101% (inactive).

As to `CC(O)C(F)(F)C(F)(F)C(F)(F)F` (configuration not stated), the growth is 110% (inactive).

For another assay, the system named is SK-MEL-5 melanoma. The description is as above. The settings on record: 10 µM unless noted.
Regarding `CC1CC(C)S(=O)(=O)C1` (configuration not stated), the growth was 101% (inactive).

As for `Nc1c(Br)cc(O)c2c1C(=O)c1ccccc1C2=O`, the growth is 96.7% (inactive).

For the molecule `NC(CO)(CO)c1ccccc1`, the growth was 97.9% (inactive).

On to `CC(C)N1CC(=O)N2CSCC2C1=O` (configuration not stated), for which the growth is 104% (inactive).

Consider `CCNC(=O)OCCc1c2ccccc2nc2ccccc12`, for which the growth was 104% (inactive).

Consider `CCN(CC)CCN1CNC(=S)NC1`, for which the growth was 104% (inactive).

On to `Oc1cc(O)c2c(c1)O[C@H](c1ccc(O)c(O)c1)[C@@H](O)C2`, for which the growth was 104% (inactive).

Consider `CN1CCN(C(=S)S)CC1`, for which the growth was 111% (inactive).

In the case of `O=c1[nH]c(=O)c2cc(Cl)cc(Cl)c2[nH]1`, the growth was 103% (inactive).

For the molecule `CCOP(=O)(NC(c1ccccc1)c1ccccc1)OCC`, the growth was 105% (inactive).

On to `Cc1ccc2nc(N)nnc2c1`, for which the growth is 108% (inactive).

In the case of `NC(=S)N/N=C/c1ccc(Cl)cc1`, the growth is 99.1% (inactive).

As for `CC(=O)C1C(=O)C(=O)N(c2ccc(Cl)c(Cl)c2)C1=O` (configuration not stated), the growth is 107% (inactive).

On to `CN1CCCN(C(c2ccccc2)c2ccc(Cl)cc2)CC1` (configuration not stated), for which the growth is 94.8% (inactive).

As for `c1ccc(-c2ccc3ccccc3c2)cc1`, the growth is 96.4% (inactive).

As to `CCOC(=O)C(C#N)=C1CCN(C)CC1`, the growth was 111% (inactive).

For the molecule `Ic1cccs1`, the growth was 104% (inactive).

In the case of `O=C(O)c1cccc(-n2ncc(Cl)c(Cl)c2=O)c1`, the growth is 98% (inactive).

In the case of `CCCCn1cnc2c(=O)[nH]cnc21`, the growth was 119% (inactive).

As to `CC(=O)N(C(C)=O)c1ccc(C)cc1`, the growth is 95.5% (inactive).

For the molecule `CCNCC(C)(C)O`, the growth is 97.3% (inactive).

Regarding `COc1cc(C(=O)NC(=S)NCc2ccncc2)cc(OC)c1OC`, the growth is 90.3% (inactive).

As to `CCOc1ccc(C(=O)NCC(C)C)cc1`, the growth was 101% (inactive).

With `CCOC(=O)C(=O)CC(=O)c1ccccc1`, the growth is 95% (inactive).

On to `C=CCOc1ccc(Cl)cc1Cl`, for which the growth was 108% (inactive).

In the case of `C#CCSc1nnnn1-c1ccccc1`, the growth is 91.1% (inactive).

For the molecule `CCOC(=O)c1c(C)[nH]c(C)c1C=O`, the growth is 101% (inactive).

For `C/C(Cc1ccccc1)=N\O`, the growth was 99.4% (inactive).

In the case of `Nc1cc2ccccc2c(O)c1O`, the growth was 74.7% (inactive).

Take `NNC(=O)N/N=C1\C(=O)N(c2nccs2)C(=O)C(=O)C1c1nc2ccccc2s1` (configuration not stated): the growth was 96.5% (inactive).

Consider `S=c1nc(-c2ccccn2)c(-c2ccccn2)n[nH]1`, for which the growth is 108% (inactive).

On to `Nc1nc(Cl)cc(Cl)n1`, for which the growth was 98.8% (inactive).

`CC1(C)C2CCC1(C)C1(C2)OCCS1` (configuration not stated): the growth was 93.8% (inactive).

With `CC(C)(N)CO[C@H]1C[C@H]2CC[C@@]1(C)C2(C)C`, the growth was 86.1% (inactive).

Consider `COC(=O)c1ccc([N+](=O)[O-])c(C)c1`, for which the growth was 109% (inactive).

For `CCCCCCCCCc1ccc(OC(C)=O)cc1`, the growth is 103% (inactive).

Take `CC(C)=CCC[C@@H](C)[C@H]1CC[C@@]2(C)C3=C(CC[C@]12C)[C@@]1(C)CC[C@H](O)C(C)(C)[C@@H]1CC3`: the growth was 104% (inactive).

Take `CC(O)C(F)(F)C(F)(F)C(F)(F)F` (configuration not stated): the growth was 101% (inactive).

These data come from PubChem BioAssay (NCI).
